# Compound activity from PubChem.
# This is a sample that favours compounds with a hit; in the whole collection about 10% have one here.
# FLuc inh: inhibitors of firefly (Photinus pyralis) luciferase; Potency, µM (top dose mostly 115 µM), most hits filed as inhibitors; purified P. pyralis luciferase, luminescence, biochemical; actives 2.5% (n = 76,000); AID 1347043; note: nearly all actives have a fitted effect of over 65% in size
#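 Inhibitors were tested against purified firefly luciferase in a biochemical, low-substrate format (both substrates at 10uM) and luminescence measured with a CCD imager.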
# GPT2 inh: GPT2 alanine aminotransferase inhibition; Q8TD30; Recombinant GPT2, coupled pyruvate oxidase/HRP Amplex Red fluorescence; Potency, µM (top dose mostly 57.7 µM), for inactives: top-dose activity change, negative = inhibition, hits mostly inhibitors; actives 0.25% (n = 100,000); note: nearly all actives have a fitted effect of over 60% in size
#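 Inhibition is scored from Amplex Red fluorescence generated when pyruvate oxidase and HRP act on pyruvate released by GPT2. Reactions contain 10ng/uL enzyme, 250uM a-KG and 2mM L-alanine and run 30 min at room temperature.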
# NPR1 antag: antagonists of human natriuretic peptide receptor Npr1; P16066; HEK293 hNpr1 GloSensor cGMP, ANP-stimulated luminescence; Potency, µM (doses to about 46.3 µM), inactives show at the highest dose activity change, negative = inhibition, usual class: inhibitors; actives 1.6% (n = 76,000); AID 1347048; calls by dose curve; note: nearly all actives have a fitted effect of over 60% in size
# Target sequence (P16066 whole entry, looked up): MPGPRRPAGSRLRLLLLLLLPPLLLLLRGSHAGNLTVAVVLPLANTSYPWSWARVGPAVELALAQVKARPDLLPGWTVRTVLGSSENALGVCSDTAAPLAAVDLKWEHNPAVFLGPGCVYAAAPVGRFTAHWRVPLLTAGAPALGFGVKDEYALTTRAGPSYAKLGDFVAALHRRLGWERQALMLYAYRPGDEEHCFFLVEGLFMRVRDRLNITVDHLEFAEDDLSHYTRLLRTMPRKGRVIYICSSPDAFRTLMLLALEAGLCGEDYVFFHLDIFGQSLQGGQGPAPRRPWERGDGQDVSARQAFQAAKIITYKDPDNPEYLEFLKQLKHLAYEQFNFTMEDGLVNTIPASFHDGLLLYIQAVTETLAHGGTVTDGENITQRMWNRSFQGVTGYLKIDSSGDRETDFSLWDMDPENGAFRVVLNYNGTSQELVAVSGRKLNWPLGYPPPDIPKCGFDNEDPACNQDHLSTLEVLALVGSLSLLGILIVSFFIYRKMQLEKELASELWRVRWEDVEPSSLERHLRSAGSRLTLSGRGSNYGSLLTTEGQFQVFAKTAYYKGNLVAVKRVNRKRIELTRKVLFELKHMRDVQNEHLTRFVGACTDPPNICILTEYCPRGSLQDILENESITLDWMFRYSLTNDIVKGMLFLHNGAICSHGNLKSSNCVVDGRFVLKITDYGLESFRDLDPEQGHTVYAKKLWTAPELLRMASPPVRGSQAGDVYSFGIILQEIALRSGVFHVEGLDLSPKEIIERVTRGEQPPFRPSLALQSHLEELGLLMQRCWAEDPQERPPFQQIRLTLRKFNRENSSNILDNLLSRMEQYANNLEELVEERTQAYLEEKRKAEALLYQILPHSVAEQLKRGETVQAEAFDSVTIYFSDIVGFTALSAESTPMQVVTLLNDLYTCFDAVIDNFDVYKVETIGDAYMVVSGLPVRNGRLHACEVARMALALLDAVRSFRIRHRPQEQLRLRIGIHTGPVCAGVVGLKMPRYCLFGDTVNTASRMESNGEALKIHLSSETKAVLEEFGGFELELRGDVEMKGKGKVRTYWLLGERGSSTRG
#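 Compound pre-incubated 30 min at room temperature on GloSensor-loaded HEK293 cells stably carrying hNpr1 and the pGS-40F cGMP biosensor. Stimulation uses hNppA at 0.1 nM final; luminescence is taken at baseline and 20 min post-agonist.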
# 3T3 cytotox: NIH 3T3 cell cytotoxicity | NIH 3T3 viability, CellTiter-Glo ATP luminescence, 48-72 h | Potency, µM (doses to about 96.7 µM), without a hit: top-dose activity change, negative = cytotoxicity, most hits filed as inhibitors | actives 4.3% (n = 94,000) | AID 1345082; note: nearly all actives have a fitted effect of over 55% in size
#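 Viability of NIH 3T3 cells after 48 or 72 hr compound treatment at 37 °C was assessed by CellTiter-Glo, with luminescence imaged following a 10 min room-temperature step.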
# HEK293 tox: kills HEK 293 cells; HEK 293 viability, ATP luminescence (CellTiter-Glo), 48-72 h; Potency, µM (highest dose often 115 µM), without a hit: at the highest dose activity change, negative = cytotoxicity, most hits filed as inhibitors; actives 6.6% (n = 94,000); AID 1345083; note: nearly all actives have a fitted effect of over 60% in size
#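 250 HEK 293 cells/well; compound by pintool; incubated 48 or 72 hr at 37 degree Celsius; CellTiter-Glo added, 10 min RT, luminescence imaged.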
# * marks the source's active call; other numbers are inactive results; i = inactive; ? = inconclusive; · = not tested or not shown; [ ] = dose if it differs, or a comment. Unless noted, calls come from the whole dose curve; as a rule, active = well fitted curve in the direction sought with a large enough effect; inconclusive = small, poorly fitted or top-dose-only effect, or another doubt; inactive = no such curve, though single readings can be large; an effect the other way counts as inactive or inconclusive. % is set by controls: 0 for no effect and ±100 for the full control effect; potency is the fitted concentration of half-maximal effect.
SMILES,FLuc inh,GPT2 inh,NPR1 antag,3T3 cytotox,HEK293 tox
Cc1cc(C)cc(C(=O)N2CCCN(c3cc(-c4ccc(Cl)cc4)[nH]n3)CC2)c1,i,-19%,-27%,?,45µM*
CN(CC(=O)N1CCC(CCOc2ccccc2F)C1)S(=O)(=O)c1ccc2c(c1)oc(=O)n2C (centres undefined),i,i,-23%,?,40µM*
Cc1noc2c(-c3cccnc3N(C)C)cc(-c3ccccc3)nc12,i,-1%[88.5 µM],-1%[70.6 µM],?,?
O=C(Cc1ccccc1)NCC1CN(Cc2ccc3[nH]ccc3c2)CC12CN(c1ccccc1)C2 (centres undefined),i,-2%,-5%,22µM*,40µM*
CC(=O)Nc1cccc(C(=O)NCCn2ccn3nc(-c4ccc(F)cc4)cc3c2=O)c1,20µM*,0%,0%,?,45µM*
CCN1c2cc(C(=O)Nc3ccc(F)cc3)ccc2C(=O)N2CCCCC21 (centres undefined),i,i,-13%,?,?
COc1ccc(NC(=O)CN2C(=O)COc3ccc(C(=O)COc4cccc(F)c4)cc32)cc1,i,2%,-1%,40µM*,-50%
Cc1nnc2ccc(N3CCN(C(=O)Nc4ccccc4F)CC3)nn12,·,·,·,?,-1%
O=C(NCc1ccccc1)N1CCOC(CN(CC2CC2)C(=O)c2cccc(F)c2)C1 (centres undefined),i,i,0%,-20%,?
O=S1(=O)c2cccnc2OC(COc2ccccc2)CN1Cc1cccs1 (centres undefined),·,i,·,28µM*,?
CC(C)CN1C(=O)CO[C@H](c2ccc(NC(=O)c3ccc(C(F)(F)F)cc3)cc2)[C@H]1CO,45µM*,-7%,13µM*,?,?
C[C@H](C(=O)N1Cc2ccccc2CC2(CCN(CC3CCNCC3)CC2)C1)c1ccccc1,·,-1%,·,14µM*,?
O=C(NCCCN1CCOCC1)c1cccc2c1CCN2C(=O)Nc1ccc(F)cc1,25µM*,4%,-13%,-10%,-29%
COc1ccc(Nc2ccnc(N3CCC(C(=O)N4CCC(c5ccccc5)CC4)CC3)n2)cc1,·,i,·,20µM*,13µM*
Cc1ccc(-c2cc(N3CCCN(C(=O)c4ccccc4F)CC3)n[nH]2)cc1C,i,?,-24%,?,28µM*
Cc1ccc(C2Cn3cnc(C(=O)N4CCC(C(=O)NCc5cccs5)CC4)c3CO2)cc1 (centres undefined),?,i,0%,2%,1%
COc1ccc(CN2CC3(CCN(C(=O)CCc4ccccc4)CC3)C2=O)cc1,·,-7%,·,-23%,?
CN(Cc1ccc(F)cc1)Cc1cnc(S(C)(=O)=O)n1CCCc1ccccc1,i,-23%,0%,?,20µM*
CCn1ccnc1CN1CCCC(CO)(Cc2cccc(Cl)c2)C1 (centres undefined),i,4%,-16%,?,?
COCc1ccc2c(c1)c(OC(C)(C)C(=O)NC(C)C)nn2Cc1cccnc1,i,3%[88.5 µM],-2%[70.6 µM],?,-17%[172 µM]
O=C(Nc1ccc2ncnc(N3CCCCC3)c2c1)c1ccccc1Br,i,-1%,?,?,45µM*
N#Cc1cccc(NC(=O)O[C@@H]2CO[C@H]3[C@@H]2OC[C@@H]3Nc2nccc(-c3ccc4c(c3)OCO4)n2)c1,i,-4%,-30%,?,28µM*
COc1ccc(NC(=O)c2cc3n(n2)CC(c2ccc4c(c2)OCO4)OC3)cc1OC (centres undefined),i,i,-17%,-11%,?
COc1ccc(-c2ccccc2C(=O)N2CCC(NC(=O)c3cccnc3)CC2)nn1,·,·,·,2%,i
O=C(NCCN1CCOCC1)c1ccc2oc(-c3ccncc3)nc2c1,·,i,·,-3%,-3%
SMILES,FLuc inh,GPT2 inh,NPR1 antag,3T3 cytotox,HEK293 tox
CN(C)c1cccc(C(=O)NC2CCN(c3cc(-c4ccccc4)[nH]n3)CC2)c1,40µM*,4%,-22%,?,?
Cc1cc(C)n(-c2ccc(F)cc2CN2CCCC(CO)(Cc3ccccc3)C2)n1 (centres undefined),i,-14%,-9%,?,?
Oc1ccccc1-c1cc(-c2cccnc2)c2cncn2c1,i,-14%[88.5 µM],-22%[70.6 µM],?,100µM*
CN1CC(=O)N(c2ccc(Cl)cc2)Cc2c1ncnc2N1CCC(O)CC1,i,-1%,2%,?,i
COc1cccc(CN2CC[C@H](c3nc4ccccc4s3)C2)c1,25µM*,i,-30%[70.6 µM],?,100µM*
Cc1cccc(-c2nc(Cn3c(-c4ccccc4)nc(C)c(CCO)c3=O)c(C)o2)c1,i,i,-26%,?,79µM*
Cn1cc(CN2C[C@@H](F)[C@@H](OCc3nc4ccc(C#N)cc4[nH]3)C2)c2ccccc21,i,2%[88.5 µM],?,89µM*,89µM*
COc1ccc(CC(=O)NC2CCN(C(=O)c3cccc(-c4ccc(OC)nn4)c3)CC2)cc1,·,·,·,-24%,-2%
NC(=O)Cc1c[nH]c2ncc(-c3cccc(C(F)(F)F)c3)cc12,i,-6%[88.5 µM],-27%[70.6 µM],32µM*,?
Cc1ccc(-c2nnc3ccc(N(C)c4cccc(C)c4)nn23)nc1,i,2%[88.5 µM],-1%[70.6 µM],?,56µM*
O=C(Nc1ccc(Cl)cc1)NC1CCN(Cc2ccc(-c3ccsc3)cc2)C1 (centres undefined),·,i,·,?,?
COc1ccccc1-n1c(=O)c(C(=O)N2CCOCC2)nc2cccnc21,·,i,·,-18%,4%
COc1cccc(Nc2cccc(CN3CCCC(C)(NC(C)=O)C3)c2)c1 (centres undefined),i,2%[88.5 µM],3%[70.6 µM],?,?
COc1ccc(-c2ccc(C(=O)NCC(F)(F)F)cc2)nn1,·,·,·,-27%[138 µM],-6%[172 µM]
O=C(c1cc2n(n1)CC(c1ccc(Cl)cc1)OC2)N1CCc2ccccc2C1 (centres undefined),i,5%,-5%,-9%,-12%
Cc1ccc(Nc2ccnc(N3CCCN(C(=O)C4CCCC4)C3)n2)cc1,·,-12%,·,?,13µM*
CNC(=O)COC1CN(C(=O)c2ccc(C)cc2)CCC(=O)N(C)c2ccccc21 (centres undefined),·,-5%[27.3 µM],·,?,-10%[57.5 µM]
O=C(c1ccc(Cl)nc1)N1CCN(c2nccc(Nc3ccccc3F)n2)CC1,·,i,·,?,?
CCN1c2cc(C(=O)Nc3ccc(C)c(F)c3)ccc2C(=O)N2CCCCC21 (centres undefined),i,i,0%,28µM*,?
Cc1ccc(NC(=O)CC2CCCCN(Cc3ccccc3)C2=O)cc1 (centres undefined),·,-4%,·,?,?
